The nature of assay [1]: Cell Viability - BJ (AID 421; calls by dose curve;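 further: potency means the concentration at half of the fitted maximal effect; cells exposed to compound for 40 hours at 37 °C before readout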). Particulars: BJ fibroblast viability, qHTS. The method in brief: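 Cytotoxicity as drop in intracellular ATP (CellTiter-Glo, 20 min RT) after 40 hr compound exposure of BJ fibroblasts at 37 °C. Titrations scaled between DMSO and 100 uM tamoxifen, Hill-fitted for AC50.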
Background: In qHTS, concentration-response curves come from the screen itself.

A short description of assay [2]: Cell Viability - Hek293 (AID 427;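 active means compounds whose dose-response curve shows a full or clear partial loss of cell viability, called from curve shape rather than a numeric limit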;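 further: potency means the concentration at half of the fitted maximal effect; cells exposed to compound for 40 hours at 37 °C before reading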). As to conditions: qHTS. The method in brief:
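Luminescent ATP content (CellTiter-Glo, 20 min at room temperature) was measured after a 40 hr, 37 °C compound exposure of HEK293 cells. AC50 values came from Hill-equation fits of qHTS concentration-response data normalized to DMSO and 100 uM tamoxifen.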

Assay [3] is described as follows: Cell Viability - NIH 3T3 (AID 541).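 Further: cells exposed to compound for 40 hours; plate controls were DMSO alone for no effect and tamoxifen positive control for full effect; nearly all actives have a fitted effect of over 25% in size.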 As to conditions: NIH 3T3 cell viability, qHTS; activity change, negative = cytotoxicity: at 92.2 µM (top of the series). The method in brief:
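AC50 values reflect concentration-dependent loss of intracellular ATP in NIH 3T3 cells after 40 hr treatment in complete culture medium, quantified by luciferase-based luminescence.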

The nature of assay [4]: Cell Viability - H-4-II-E (AID 543).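 Further: cells exposed to compound for 40 hours; on the % scale 0 is the no-effect control and ±100 the full control effect; nearly all actives have a fitted effect of over 35% in size.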 As to conditions: H-4-II-E rat hepatoma viability; series mostly up to 92.2 µM. The method in brief:
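Here, cytotoxicity is measured in the rat hepatoma line H-4-II-E as loss of intracellular ATP after 40 hr compound treatment, detected by luciferase luminescence.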

Assay [5] in a line: Cell Viability - LYMP2-004 (AID 966).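 Further: plate controls were DMSO only for no effect and tetraoctylammonium bromide control for full effect; nearly all actives have a fitted effect of over 65% in size.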 Particulars: LYMP2-004 lymphoblastoid cell viability, qHTS; series mostly up to 92.2 µM. An outline of the steps:
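Acute toxicity is scored as a concentration-dependent drop in intracellular ATP, quantified by luciferase luminescence, in human lymphoblastoid cells exposed to compound for 24 hr. AC50 derives from Hill-equation modelling.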

Assay [6] addresses Estrogen receptor (Homo sapiens) (UniProt P03372). The assay is described as follows: qHTS assay for small molecule antagonists of estrogen receptor alpha signaling (AID 588513; active means well fitted curve in the direction sought with a large enough effect in the signal ratio, with a control signal flat, not every such curve was filed as active; the % refers to the signal ratio; further: on the % scale 0 is the no-effect control and ±100 the full control effect). Particulars: ER-alpha-UAS-bla HEK293, beta-lactamase ratio, antagonist mode; series mostly up to 76.9 µM. The method in brief: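 ER-alpha-UAS-bla GripTite HEK 293 cells in medium with 2% charcoal/dextran-treated FBS were preincubated 4 h at 37 C, dosed with compound (1:2 titration), stimulated with 0.5nM 17-beta-estradiol for 18 h, then read by CCF4 beta-lactamase fluorescence.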

For assay [7] the target is unchanged. The assay is described as follows: qHTS assay for small molecule agonists of estrogen receptor alpha signaling (AID 588514; calls by dose curve;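 further: 0% = vehicle only and 100% = reference agonist; nearly all actives have a fitted effect of over 70% in size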). Particulars: ER-alpha-UAS-bla HEK293, beta-lactamase ratio, 18 h; series mostly up to 76.8 µM. An outline of the steps:
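Reporter-gene assay. […] controls beta-lactamase in HEK 293 GripTite cells; after 18 hrs with compound, CCF4 substrate is added for 2 hrs and fluorescence is read.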

The target in assay [8] is Glucocorticoid receptor (Homo sapiens) (UniProt P04150). Briefly: qHTS assay for small molecule antagonists of glucocorticoid receptor signaling (AID 588533; active means well fitted inhibition curve with a large enough effect in the signal ratio, with a control signal flat, not every such curve was filed as active; the % refers to the signal ratio;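 further: cells stimulated with 2 nM dexamethasone as agonist; on the % scale 0 is the no-effect control and ±100 the full control effect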). As to conditions: HeLa MMTV-bla, GRE beta-lactamase ratio, antagonist mode, 18 h; series mostly up to 76.8 µM. An outline of the steps: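 Antagonist-mode qHTS: compound titrations added to GRE-bla HeLa cells, then dexamethasone 2 nM final; 18 h, 37 C. CCF4 FRET fluorescence normalized to dexamethasone and DMSO; IC50 from Hill fit.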

For assay [9], the target named is Peroxisome proliferator-activated receptor gamma (Homo sapiens) (UniProt P37231). The assay is described as follows: qHTS assay for small molecule agonists of peroxisome proliferator-activated receptor gamma signaling (AID 588536; active means well fitted curve in the direction sought with a large enough effect in the signal ratio, with a control signal flat, not every such curve was filed as active; the % refers to the signal ratio;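 further: 0% = DMSO basal wells and 100% = rosiglitazone at 2 µM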). As to conditions: HEK293 PPARg-UAS-bla, beta-lactamase ratio, 16 h, percent of rosiglitazone response, DMSO as zero; series mostly up to 76.7 µM. The method in brief:
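Ratiometric blue/green fluorescence (405 nm excitation; 460 and 530 nm emission) from CCF4-loaded HEK293 reporter cells serves as signal. Exposure to test compounds lasts 16 h at 37 C in medium containing 1% charcoal/dextran-treated serum.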

Assay [10] deals with Retinoic acid receptor RXR-alpha (Homo sapiens) (UniProt P19793). The assay is described as follows: qHTS assay for small molecule agonists of retinoid X receptor alpha signaling (AID 588544; calls by dose curve;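 further: 0% = DMSO basal wells and 100% = reference agonist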). Particulars: HEK293T RXRa-UAS-bla, beta-lactamase reporter, 18 h; series mostly up to 76.7 µM.
Assay [11] is described as follows: qHTS assay for small molecule agonists of the antioxidant response element (ARE) signaling pathway (AID 651741; active means well fitted activation curve with a large enough effect in the signal ratio; the % refers to the signal ratio; further: potency means the concentration at half of the fitted maximal effect; on activation: % of control where 0% means no effect). Particulars: HepG2 ARE-bla reporter, beta-lactamase FRET ratio, 16 h; series mostly up to 96 µM. The method in brief: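 HepG2 ARE-bla cells plated at 2,000 cells/well and incubated 5 h at 37 C/5% CO2 received 23 nL compound in DMSO. After 16 h at 37 C, LiveBLAzer B/G FRET substrate was applied for 2 h at room temperature and fluorescence read.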

The nature of assay [12]: qHTS assay for small molecule disruptors of the mitochondrial membrane potential - 5 hr assay (AID 651755; calls by dose curve; further: on the % scale 0 is the no-effect control and ±100 the full control effect; nearly all actives have a fitted effect of over 40% in size). Particulars: JC-1-type ratio dye; series mostly up to 92.2 µM. The method in brief: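 HepG2 cells (2,000/well), attached overnight, exposed to compound 5 hr at 37C, then Mito-MPS dye 30 min. Fluorescence read for monomers (490/535 nm) and aggregates (540/590 nm).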

Assay [13] is described as follows: qHTS assay for environmental chemicals that activate the Aryl hydrocarbon Receptor (AhR) signaling pathway (AID 651777). Further: % of control where 0% means no effect; nearly all actives have a fitted effect of over 15% in size. Particulars: 1A2-DRE human hepatoma cells, luciferase, 24 h; activation: stronger effect = higher value. The method in brief: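 Concentration–response screening used 1,200 1A2-DRE cells per well, 24 hr compound exposure (37 C, 5% CO2), and One-Glo luminescence as the AhR-driven CYP1A2 reporter signal.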

Assay [14] in a line: qHTS assay for small molecule agonists of the antioxidant response element (ARE) signaling pathway measured by Nrf2-dependant transcriptional activity (AID 720636; active means well fitted curve in the direction sought with a large enough effect in the repeat runs; an effect the other way counts as inactive or inconclusive; further: % of control where 0% means no effect). Particulars: ARE-luc HepG2, Nrf2 luciferase reporter, 16 h; series mostly up to 92.4 µM. The method in brief:
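Attachment 6 hr at 37 C, then compound versus DMSO vehicle for 16 hr in ARE-luc HepG2 cells (1% dialyzed FBS); luminescence recorded 30 min after ONE-Glo addition at room temperature.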

A short description of assay [15]: Cell Viability - Jurkat (AID 426;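 active means dose-dependent loss of cell ATP signal giving a full or clear fitted curve, ranked by lower potency value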;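 further: potency means the concentration at half of the fitted maximal effect; cells exposed to compound for 40 hours at 37 °C before ATP read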). Particulars: qHTS. The method in brief: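 Seed 5000 Jurkat E6-1 cells/well; add compound; incubate 40 hr at 37 °C; add CellTiter-Glo; wait 20 min at room temperature; read luminescence. Fit concentration-response with Hill equation for AC50.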
A short description of assay [16]: MultiTox-Fluor Cytotoxicity Assay - LYMP1-001 - Live Cells (AID 947).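 Further: 0% = DMSO only and full inhibition = tetraoctylammonium bromide control.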 Particulars: LYMP1-001 lymphoblastoid cells, live-cell protease fluorescence viability; series mostly up to 92.2 µM.
Assay [17] addresses Glucocorticoid receptor (Homo sapiens) (UniProt P04150). The assay is described as follows: qHTS assay for small molecule agonists of glucocorticoid receptor signaling (AID 588532; active means well fitted curve in the direction sought with a large enough effect in the signal ratio, with a control signal flat; the % refers to the signal ratio;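 further: 100% = dexamethasone at 0.1 µM and 0% = DMSO only wells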). Particulars: HeLa MMTV-bla, beta-lactamase ratio, agonist, 18 h; stronger effect = higher value; percent of dexamethasone control, DMSO zero. The method in brief:
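MMTV-bla HeLa beta-lactamase reporter cells in 1% charcoal/dextran FBS medium, compounds up to 92 uM for 18 h at 37 C, CCF4 readout; normalized to 0.1 uM dexamethasone (100%), EC50 and efficacy from Hill fits.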

Assay [18] is described as follows: qHTS assay for small molecule antagonists of peroxisome proliferator-activated receptor delta signaling (AID 588535; active means well fitted inhibition curve with a large enough effect in the signal ratio, with a control signal flat, not every such curve was filed as active; the % refers to the signal ratio;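 on max response: cells co-treated with a PPAR-delta agonist as stimulator during compound exposure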). As to conditions: HEK293T PPARd-UAS-bla, beta-lactamase FRET ratio, 18 h; 460 nm channel. The method in brief:
(§1)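 Cells were seeded at 4000 per well in assay medium containing 2% charcoal/dextran FBS and held 5 hrs at 37 C. Compounds were then added for 18 hrs. CCF4 substrate was applied for 2 hrs at room temperature before fluorescence reading.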

In assay [19] the target is Peroxisome proliferator-activated receptor delta (Homo sapiens) (UniProt Q03181). The description is as above. Particulars: HEK293T PPARd-UAS-bla, beta-lactamase FRET ratio, 18 h; series mostly up to 76.7 µM. The method in brief: as §1
The target in assay [20] is Peroxisome proliferator-activated receptor gamma (Homo sapiens) (UniProt P37231). The assay is described as follows: qHTS assay for small molecule antagonists of peroxisome proliferator-activated receptor gamma signaling (AID 588537; active means well fitted inhibition curve with a large enough effect in the signal ratio, with a control signal flat, not every such curve was filed as active; the % refers to the signal ratio;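 further: reporter cells co-stimulated with 50 nM rosiglitazone agonist during compound treatment; % of control where 0% means no effect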). Particulars: HEK293 PPARg-UAS-bla, beta-lactamase ratio, antagonist mode; series mostly up to 76.8 µM. An outline of the steps: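 Step one: plate 3000 HEK293 UAS-bla cells per well in medium with 1% stripped serum and hold 6-6.5 h at 37 C. Step two: add compound and 50 nM agonist for 16 h. Step three: CCF4 loading, fluorescence read.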

Molecules are shown by their SMILES. “And” between values parts separate entries of the source, which are not always exact repeats. Equal entries are not always repeated. Results filed as inconclusive are left out. The source made the active and inactive calls. Unless noted, the call rests on the fitted dose curve; in most records, active means well fitted curve in the direction sought with a large enough effect; inconclusive means small, poorly fitted or top-dose-only effect, or another doubt; inactive means no such curve, though single readings can be large; an effect the other way counts as inactive or inconclusive.

Chain of Estrogen receptor (Homo sapiens) (P03372 whole entry, looked up): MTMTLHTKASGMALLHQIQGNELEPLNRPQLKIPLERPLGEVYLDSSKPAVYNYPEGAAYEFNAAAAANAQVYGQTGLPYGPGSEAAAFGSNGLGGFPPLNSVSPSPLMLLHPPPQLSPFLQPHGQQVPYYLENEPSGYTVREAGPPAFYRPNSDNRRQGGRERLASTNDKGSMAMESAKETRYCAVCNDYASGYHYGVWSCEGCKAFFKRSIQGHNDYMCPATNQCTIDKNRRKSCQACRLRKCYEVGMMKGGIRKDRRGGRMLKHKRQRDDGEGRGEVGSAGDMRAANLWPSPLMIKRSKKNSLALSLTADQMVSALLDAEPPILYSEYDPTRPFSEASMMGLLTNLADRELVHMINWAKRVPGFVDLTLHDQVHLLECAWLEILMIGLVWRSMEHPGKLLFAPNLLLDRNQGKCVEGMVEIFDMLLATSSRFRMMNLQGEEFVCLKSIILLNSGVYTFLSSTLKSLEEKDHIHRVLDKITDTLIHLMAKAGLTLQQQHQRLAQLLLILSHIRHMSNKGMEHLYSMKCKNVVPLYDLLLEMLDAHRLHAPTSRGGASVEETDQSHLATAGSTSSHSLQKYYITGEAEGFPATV
Chain of Peroxisome proliferator-activated receptor delta (Homo sapiens) (Q03181 whole entry, looked up): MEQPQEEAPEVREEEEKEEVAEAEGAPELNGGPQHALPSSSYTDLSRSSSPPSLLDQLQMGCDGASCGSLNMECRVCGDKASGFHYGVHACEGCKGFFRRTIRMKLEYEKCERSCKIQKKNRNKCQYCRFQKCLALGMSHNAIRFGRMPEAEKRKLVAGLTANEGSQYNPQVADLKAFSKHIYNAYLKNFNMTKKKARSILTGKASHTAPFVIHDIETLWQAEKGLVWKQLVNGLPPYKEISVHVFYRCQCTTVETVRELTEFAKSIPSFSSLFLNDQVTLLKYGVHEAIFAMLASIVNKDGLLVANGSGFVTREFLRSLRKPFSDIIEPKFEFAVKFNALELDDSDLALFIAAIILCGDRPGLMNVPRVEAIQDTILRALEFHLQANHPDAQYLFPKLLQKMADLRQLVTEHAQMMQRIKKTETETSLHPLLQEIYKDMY
Chain of Glucocorticoid receptor (Homo sapiens) (P04150 whole entry, looked up): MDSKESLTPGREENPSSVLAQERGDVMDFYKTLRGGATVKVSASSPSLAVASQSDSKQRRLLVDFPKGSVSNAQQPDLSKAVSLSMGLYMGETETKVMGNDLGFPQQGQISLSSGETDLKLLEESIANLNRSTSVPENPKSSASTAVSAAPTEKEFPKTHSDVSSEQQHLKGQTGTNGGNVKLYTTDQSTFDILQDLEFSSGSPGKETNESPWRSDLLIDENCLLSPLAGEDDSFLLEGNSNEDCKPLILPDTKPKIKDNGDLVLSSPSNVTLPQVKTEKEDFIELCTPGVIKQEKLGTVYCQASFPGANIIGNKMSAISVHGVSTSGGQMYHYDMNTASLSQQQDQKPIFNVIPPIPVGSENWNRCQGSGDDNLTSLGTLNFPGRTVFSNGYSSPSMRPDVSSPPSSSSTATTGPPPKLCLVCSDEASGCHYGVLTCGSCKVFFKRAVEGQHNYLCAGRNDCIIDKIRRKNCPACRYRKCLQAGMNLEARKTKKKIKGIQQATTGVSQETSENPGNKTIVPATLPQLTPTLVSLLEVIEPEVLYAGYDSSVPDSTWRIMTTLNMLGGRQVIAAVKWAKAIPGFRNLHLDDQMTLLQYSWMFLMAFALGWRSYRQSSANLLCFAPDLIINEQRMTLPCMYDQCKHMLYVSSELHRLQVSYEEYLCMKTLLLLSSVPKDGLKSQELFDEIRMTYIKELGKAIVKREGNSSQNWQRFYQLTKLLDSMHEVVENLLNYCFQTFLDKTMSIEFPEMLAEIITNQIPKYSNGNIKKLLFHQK
Chain of Peroxisome proliferator-activated receptor gamma (Homo sapiens) (P37231 whole entry, looked up): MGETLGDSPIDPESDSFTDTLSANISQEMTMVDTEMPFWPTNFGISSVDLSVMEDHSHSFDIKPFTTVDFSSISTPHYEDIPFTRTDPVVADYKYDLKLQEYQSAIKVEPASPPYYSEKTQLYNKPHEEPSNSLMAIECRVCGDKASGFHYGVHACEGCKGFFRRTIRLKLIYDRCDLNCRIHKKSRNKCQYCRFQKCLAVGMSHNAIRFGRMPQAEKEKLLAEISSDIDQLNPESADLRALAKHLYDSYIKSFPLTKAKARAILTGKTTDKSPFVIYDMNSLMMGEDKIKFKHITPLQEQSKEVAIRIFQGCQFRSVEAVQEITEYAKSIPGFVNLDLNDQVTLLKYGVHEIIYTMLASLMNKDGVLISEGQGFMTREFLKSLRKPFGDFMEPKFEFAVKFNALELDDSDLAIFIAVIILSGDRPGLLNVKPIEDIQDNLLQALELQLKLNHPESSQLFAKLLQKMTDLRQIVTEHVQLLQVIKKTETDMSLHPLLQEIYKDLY
Chain of Retinoic acid receptor RXR-alpha (Homo sapiens) (P19793 whole entry, looked up): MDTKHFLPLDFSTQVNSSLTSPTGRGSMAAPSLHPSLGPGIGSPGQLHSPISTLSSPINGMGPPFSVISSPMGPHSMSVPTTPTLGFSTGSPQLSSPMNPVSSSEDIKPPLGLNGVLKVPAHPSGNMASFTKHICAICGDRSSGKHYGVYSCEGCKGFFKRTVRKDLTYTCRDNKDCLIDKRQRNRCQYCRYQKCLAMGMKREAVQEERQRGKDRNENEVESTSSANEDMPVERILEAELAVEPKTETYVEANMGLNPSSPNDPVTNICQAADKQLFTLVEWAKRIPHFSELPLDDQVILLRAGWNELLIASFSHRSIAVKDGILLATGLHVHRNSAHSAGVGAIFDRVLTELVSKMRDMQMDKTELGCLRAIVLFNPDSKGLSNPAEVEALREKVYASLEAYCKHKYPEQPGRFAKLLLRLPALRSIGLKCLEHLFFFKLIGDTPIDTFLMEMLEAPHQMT

Regarding `CCCC[N+](=O)[O-]`, the Potency in assay [1] and in assay [2] was > 92 µM (inactive) in each case. Further, the Potency result in assay [3], in [4], in assay [5], in assay [6], in assay [7] and in [11] was “inactive” throughout. In addition, the Potency result in assay [12] and in assay [14] was “inactive” each time. Also, the result in assay [8], in assay [9] and in [10] was inactive. Further, the activation in assay [13] is 0.218% (inactive).

Take `Cl/C=C/Cl`: the Potency in [1] and in assay [15] was > 92 µM (inactive) in each case. The Potency result in [3], in [4], in assay [5], in [6], in assay [7] and in assay [11] was “inactive” in each case. Also, the Potency result in assay [14] was “inactive”. For the same compound, the call in assay [16], in assay [8] and in assay [19] was inactive. The activation in assay [17] was -4.99% (inactive); in [13], 0.896% (inactive). In assay [18], the max response was -19.1%.

For the compound `CN(C)C(=O)Nc1cccc(C(F)(F)F)c1`, the Potency in assay [1] and in assay [15] was > 92 µM (inactive) each time. The Potency entry in [3], in [4], in [5], in assay [20], in [11] and in [14] was “inactive” in each case. The compound was classed as inactive in assay [16], in assay [19], in assay [9] and in assay [10]. For the same compound, the max response in assay [18] is -0.756% and 6.11%.

For `CC(C)[N+](=O)[O-]`, the Potency in assay [1] and in [2] was > 92 µM (inactive) throughout. The Potency result in assay [4], in assay [5], in assay [11] and in assay [14] was “inactive” in each case. Further, the result in [16], in [19], in assay [9] and in [10] was inactive. In addition, the activation in assay [17] is -6.88% (inactive); in [13], 0.897% (inactive). The max response in assay [18] was found to be 7.55%.

As for `O=C(Cl)c1ccccc1F`, the Potency in assay [1] and in assay [15] was > 92 µM (inactive) each time. The Potency entry in assay [3], in [4], in assay [6], in assay [20] and in assay [12] was “inactive” each time. Further, the compound was classed as inactive in assay [16], in assay [19], in assay [9] and in [10]. For the same compound, the max response in assay [18] was -9.33%. Further, in [13], the activation is 4.83% (inactive).

For the compound `O=[N+]([O-])c1cc(Cl)c(Cl)c(Cl)c1`, the Potency in assay [1] and in [2] was > 92 µM (inactive) in each case. Further, in assay [3], the activity change, negative = cytotoxicity was -119% (active). Besides, the Potency result in [4], in [5], in [6], in [7], in [12] and in assay [14] was “inactive” in each case. In addition, the max response in assay [18] is 30.2%. For the same compound, the outcome in assay [19] and in [10] was inactive. In addition, the activation in assay [13] was 0.049% (inactive).

As for `Oc1c(Cl)c(Cl)cc(Cl)c1Cl`, the Potency was > 92 µM (inactive) in assay [1], 49.1 µM (active) in assay [15] and 66.8 µM (active) in assay [11]. For the same compound, the result in assay [16], in assay [19], in [9] and in assay [10] was inactive. Also, the max response in assay [18] is -31%. In addition, the Potency result in [14] is “inactive”.

As to `Clc1cc(Cl)c(Cl)c(Cl)c1`, the Potency in assay [1] and in assay [15] was > 92 µM (inactive) in each case. For the same compound, the Potency result in assay [3], in [4], in [5], in assay [7], in [12] and in [14] was “inactive” each time. In addition, the result in assay [16], in assay [9] and in assay [10] was inactive. The results for the activation in [17] and in assay [13] were 16.9% (inactive) and 0.248% (inactive), respectively.

Values taken from PubChem BioAssay (NCATS).
